The list is not random: actives were taken first. Their share in the collection is about 11%.
HTT cytoprotect = protects HTT-Q103 PC12 cells, measured by ATP. PC12 HTT-Q103 induced, cytoprotection, ATP luminescence, 40 h. Potency, µM (series often up to 56.4 µM), inactives show cytoprotection (ATP increase), actives largely listed as activators. 230,000 tested, 0.14% active; active = well fitted curve in the direction sought with a large enough effect; inconclusive = small, poorly fitted or top-dose-only effect, or another doubt; inactive = no such curve, though single readings can be large; an effect the other way counts as inactive or inconclusive; note: potency is the fitted concentration of half-maximal effect; % of control where 0% means no effect; nearly all actives have a fitted effect of over 45% in size
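Cells were plated at 1500 per well in phenol red-free DMEM with 5% equine and 5% calf serum. Tebufenozide (100 nM final) and compounds were added, then ATPlite reagent, and luminescence was read.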
HTT aggregate = inhibitors of mutant huntingtin aggregate formation in PC12 cells | PC12 HttQ103-GFP aggregates, Acumen cytometry, 40 h | Potency, µM (series often up to 46.1 µM), for the others: at the highest dose activity change, negative = inhibition, hits mostly inhibitors | 220,000 tested, 1.1% active | AID 1688; active = well fitted curve in the direction sought with a large enough effect; inconclusive = small, poorly fitted or top-dose-only effect, or another doubt; inactive = no such curve, though single readings can be large; an effect the other way counts as inactive or inconclusive; note: potency is the fitted concentration of half-maximal effect; % is set by controls: 0 for no effect and ±100 for the full control effect; nearly all actives have a fitted effect of over 60% in size
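PC12/HTTQ103-GFP, ecdysone-inducible; teb 100 nM; cpd qHTS titration; GFP aggregates read on laser cytometer, Ex 488/Em 500-530 nm.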
ALDH1A1 inh = blocks purified human ALDH1A1 activity; P00352; Purified ALDH1A1, NADH fluorescence, propionaldehyde substrate; Potency, µM (doses to about 75.3 µM), inactives show top-dose activity, negative = inhibition, actives largely listed as inhibitors; 220,000 tested, 7.3% active;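 note: potency is the fitted concentration of half-maximal effect; plate controls were no enzyme wells and a reference inhibitor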
RGS12 GoLoco inh = RGS12 GoLoco-Gai1 interaction inhibition | 230,000 tested, 0.44% active | Potency, µM (series often up to 61.6 µM), for inactives: at the highest dose activity, negative = inhibition, actives largely listed as inhibitors | AID 880 | Gai1:RGS12 GoLoco peptide FP, rhodamine, 10 min; active = well fitted inhibition curve with a large enough effect, not every such curve was filed as active; inactive = no such curve, though single readings can be large or run the other way; note: potency is the fitted concentration of half-maximal effect; % is set by controls: 0 for no effect and ±100 for the full control effect; nearly all actives have a fitted effect of over 30% in size
Target sequence (P63096 whole entry, looked up): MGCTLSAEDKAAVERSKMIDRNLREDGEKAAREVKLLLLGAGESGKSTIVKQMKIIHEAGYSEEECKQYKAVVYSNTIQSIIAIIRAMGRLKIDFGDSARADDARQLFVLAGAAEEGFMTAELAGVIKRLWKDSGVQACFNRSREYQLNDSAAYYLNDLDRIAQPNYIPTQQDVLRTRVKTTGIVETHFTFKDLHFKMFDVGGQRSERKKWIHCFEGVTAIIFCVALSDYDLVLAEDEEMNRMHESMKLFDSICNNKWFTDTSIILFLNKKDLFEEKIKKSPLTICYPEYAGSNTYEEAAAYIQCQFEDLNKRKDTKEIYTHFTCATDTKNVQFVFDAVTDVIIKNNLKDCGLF
HPGD inh = blocks human HPGD enzyme activity; AID 894; P15428; purified HPGD, NADH fluorescence kinetic, PGE2 substrate; Potency, µM, for inactives: top-dose activity change, negative = inhibition, most hits filed as inhibitors; 150,000 tested, 4.3% active; note: potency is the fitted concentration of half-maximal effect; % is set by controls: 0 for no effect and ±100 for the full control effect
Target sequence (P15428 whole entry, looked up): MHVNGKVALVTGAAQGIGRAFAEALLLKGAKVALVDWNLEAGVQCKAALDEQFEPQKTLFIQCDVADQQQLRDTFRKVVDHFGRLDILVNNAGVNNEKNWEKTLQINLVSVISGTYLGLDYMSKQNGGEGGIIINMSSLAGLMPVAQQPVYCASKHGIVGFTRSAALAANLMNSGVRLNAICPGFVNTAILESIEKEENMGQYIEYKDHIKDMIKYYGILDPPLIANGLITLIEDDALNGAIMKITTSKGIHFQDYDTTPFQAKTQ
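NADH formation kinetics: reaction with 30 uM PGE2 and 1 mM NAD+ (final), 20 nM enzyme, Tris-HCl pH 8 with Tween 20, after 15 min compound preincubation at room temperature. Fluorescence change, last versus first of five reads.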
PNC assembly inh = blocks assembly of the perinucleolar compartment. activity change (PNC), negative = inhibition, % at 10 µM. AID 2417. PC3M PTB-GFP, PNC prevalence imaging, 16 h; hits give low values. 140,000 tested, 3.1% active;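 active = readout at or below -70, meaning at least 70% loss of cells showing the perinucleolar compartment, a nuclear body marking cancer cells; inconclusive = readout between -30 and a set limit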;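 note: plate controls were DMSO wells for no effect and camptothecin positive control wells for full effect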
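Read-out is percentage of cells bearing a perinucleolar compartment, from automated 20x imaging of fixed, Hoechst-stained PC3M PTB-GFP cells. Cells were seeded 4 h, then exposed 16 h to compound (23 nl of library stock) in duplicate plates.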
Active calls of the source: *; ? = inconclusive; . = no result given; [ ] = dose if it differs, or a comment. Unless noted, calls come from the whole dose curve; as a rule, active = well fitted inhibition curve with a large enough effect (not every such curve was filed as active); inconclusive = small, poorly fitted or top-dose-only effect, or another doubt; inactive = no such curve, though single readings can be large or run the other way.

SMILES	HTT cytoprotect	HTT aggregate	ALDH1A1 inh	RGS12 GoLoco inh	HPGD inh	PNC assembly inh
S=c1nc(C2CCCCC2)[nH]c2ccccc12	33%[10 µM]	22%[9.22 µM]	3%	14%	.	.
CC(C)Oc1cccc(C(=O)C2CCCN(Cc3cnn(C(C)C)c3)C2)c1 (configuration not stated)	27%[10 µM]	6%[9.22 µM]	10µM*	16%	.	.
COc1cccc(C2C(C#N)=C(N)SC(c3ccccc3)C2[N+](=O)[O-])c1 (configuration not stated)	-8%	-11%[9.22 µM]	5.6µM*	18%	.	.
CCC1(c2ccc(Cl)cc2)NC(=S)N(c2ccc(C)cc2)N1 (configuration not stated)	.	25%	28µM*	7%	?	1
CC/C(Cc1ccccc1)=N/NC(=O)c1cccc(Br)c1	.	-10%	?	-3%	-1%	-10
CC1CCN(CC(=O)c2cccs2)CC1	-14%	15%	?	9%	.	.
CC1(C)CC(=O)C=C(NNC(=O)C2CCCCC2)C1	2%[10 µM]	-3%	13µM*	1%	15%	?
CCOC(=O)C1(CC2CCCCO2)CCN(S(=O)(=O)c2ccsc2)CC1 (configuration not stated)	5%[10 µM]	7%[9.22 µM]	?	10%	.	.
COc1ccc(C(=O)N2CCN(Cc3ccc4c(c3)OCO4)CC2)cc1[N+](=O)[O-]	-10%	?	1.6µM*	22%	.	.
c1ccc(CNc2ncnc3ccc(-c4ccc5c(c4)OCO5)cc23)cc1	-247%	.	?	9%	.	.
CC1(C)C(C(=O)O)N2C(=O)CC2S1(=O)=O (configuration not stated)	?	.	6%	1%	-4%	.
O=C(O)CSCC(=O)Nc1ccc(Cl)cc1C(F)(F)F	-25%	-6%[9.22 µM]	5%	11%	.	.
CC(C)=CC(=O)OCC(=O)Nc1cc(C)cc(C)c1	1%	36%	-5%	-12%	.	.
CC(=O)c1c(O)cc(C)n(Nc2nc(C)cc(C)n2)c1=O	-2%	1.3µM*	11%	16%	-14%	16
O=C(CCc1nc(-c2ccccc2F)no1)NC1CCCCCC1	-11%	-29%	-11%	10%	28µM*	?
NS(=O)(=O)c1ccc(N=Nc2nc3[nH]cnc(=S)c3[nH]2)cc1	-57%[10 µM]	.	?	2%[14.2 µM]	?	.
O=[N+]([O-])c1cccc(/C=N\Nc2ccc3ccccc3n2)c1O	-11%[10 µM]	.	1.6µM*	7%[14.2 µM]	-11%	.
CC(C)C(c1nnnn1Cc1cccs1)N1CCN(C(=O)c2ccco2)CC1 (configuration not stated)	-79%[10 µM]	?	12%	12%	.	.
CC(C)C[C@@H](CC(=O)N[C@@H](CCC(=O)O)CC(=O)O)NC(=O)[C@@H]1CCCC[C@H]1NC(=O)C[C@@H](NC(=O)C[C@H](Cc1ccccc1)NC(=O)[C@@H]1CCCC[C@H]1N)C(C)C	2%[1.9 µM]	.	13%	-7%	-5%	.
CC(OC(=O)c1oc2ccccc2c1COc1ccccc1)C(=O)NC(N)=O (configuration not stated)	-27%	-15%	?	-1%	.	.
CN1CCN(c2ncncc2-c2cccnc2)CC1	4%	.	?	-15%	.	.
CCC(=O)N=c1n(C)c2ccccc2n1CCOc1ccccc1	.	-8%	5µM*	8%	-7%	33
Cn1c(=O)c(NCCc2ccccc2)c2c3c(cccc31)C(=O)c1ccccc1-2	-19%	10µM*	3%	4.5µM*	-15%	-12
CC(=O)Nc1ccc(-c2ccccc2)s1	-10%	-11%	8%	18µM*	-8%	70
COC(=O)N1CCC[C@@]2(CCN(c3ccncc3)C2)C1	-19%	.	2%	-1%	-1%	.
SMILES	HTT cytoprotect	HTT aggregate	ALDH1A1 inh	RGS12 GoLoco inh	HPGD inh	PNC assembly inh
O=c1ccc2c(o1)/C(=C/C=C(Cl)Cl)CCC2	-3%[10 µM]	-8%	7.1µM*	-9%	-22%	-21
COc1ccc2[nH]c(-c3ccc(F)cc3F)cc(=O)c2c1	.	.	-4%	1%[88.7 µM]	-21%	.
CCn1cc(Br)c(C(=O)Nc2ccc(OC)cc2)n1	-21%	-10%	4%	10%	-3%	-19
CN1CCN(c2ncnc3ccc(-c4cccc(C#N)c4)cc23)CC1	-23%	.	10µM*	-1%	.	.
COc1ccc(/C=C/C(=O)OCC(=O)Nc2ccc(Cl)cn2)cc1	-29%	3%	?	69%	.	.
COc1cc2c(cc1OC)C1C(=O)c3c(O)cc4c(c3OC1CO2)C=CC(C)(C)O4 (configuration not stated)	-117%	.	?	4%	-20%	.
Cc1ccc(S(=O)(=O)/N=C2\CN(C)C(=O)N2C)cc1	.	-14%	14%	-2%	-6%	-113*
COc1cc2c(cc1OC)C(CSc1ccccc1C(=O)O)=NC(C)(C)C2	.	.	?	-7%	.	.
CCC1C(=O)CC(c2ccco2)NC1c1ccco1 (configuration not stated)	2%[10 µM]	8%	?	1%	-12%	-100*
CN(C)c1ncc2nc(-c3cccs3)c(=O)n(C[C@H]3CCCO3)c2n1	-2%	.	?	13%	.	.
CCOC(=O)c1c(NC(=O)CSc2nnc(-c3cccnc3)n2Cc2ccco2)sc(C)c1C	-7%[10 µM]	-20%	25µM*	20%	-21%	3
COc1cc(OC)cc(C(=O)NC(=S)NNC(=O)c2cnccn2)c1	25%[10 µM]	-11%	40µM*	-1%	-26%	?
O=C(O)Cn1cc2c(n1)CCCCC2	11%	?	13%	3%	0%	?
COc1ccc(C(=O)Nc2nccs2)cc1OC	-15%	-4%	3%	10%	-19%	20
CC(c1ccon1)N(C)C(=O)CCc1nnc(C2(c3ccc(Cl)cc3)CCC2)o1 (configuration not stated)	-31%	15%	-2%	0%	.	.
CCOC(=O)CC(=O)CSc1nc2nc(C)cc(C)n2n1	-12%[0.074 µM]	2%	13µM*	-6%	16µM*	?
Cc1ccc(C)c(S(=O)(=O)Nc2ccccc2C(=O)Nc2cc(C)on2)c1	-65%	10µM*	?	0%	?	-9
